Activity calls are given as the source filed them.

The values that follow come from PubChem BioAssay.

This assay can be described thus: CREB reporter modulators without forskolin, primary screen, cell-based, PC12, CRE-LacZ reporter, unstimulated (AID 1145). The settings on record: no forskolin, luminescence, 4.5 h, higher = more signal, called active from +8 up or from −8 down.
On to `C=CCC(OC(C)=O)[C@@H]1[C@@H](N(Cc2cc3ccccc3o2)C(=O)c2ccc(C)cc2)c2cc(OCCCO)ccc2N1C(=O)c1ccc2ccccc2c1` (some centres undefined), for which the z-score was 3.93 (inactive).

`COc1c(C)cc(-c2cc3c(c(-c4ccc(Oc5ccccc5)cc4)n2)[Si](C(C)C)(C(C)C)OC3)cc1C`: the z-score is 0.148 (inactive).

As for `COc1ccc([Si](C)(C)[C@@H]2[C@@H](CC(=O)N3CCC[C@H]3CO)O[C@]3(C(=O)N(C)c4c(Br)cc(C)cc43)[C@H]2C)cc1`, the z-score was 6.67 (inactive).

Regarding `CCC(CC)C(O)C1C=CC2C(=O)N(c3ccccc3)C(=O)C2N1Nc1ccc(C#N)cc1` (centres undefined), the z-score is 1.01 (inactive).

On to `C=CCC(OC(C)=O)[C@@H]1[C@@H](N(Cc2ccc(-c3ccccc3)cc2)C(=O)Cc2ccc(F)cc2)c2cc(OCCCO)ccc2N1C(=O)c1ccc2ccccc2n1` (some centres undefined), for which the z-score was 2.31 (inactive).

Turning to `C=C[C@@H](COC(C)=O)N(Cc1ccccc1[N+](=O)[O-])S(=O)(=O)c1ccc(Br)cc1`, the z-score is -0.0108 (inactive).

Consider `COCCOC(=O)N1C(=O)[C@@]2(c3cc(C#CC4=CCCCC4)ccc31)[C@H](C(=O)NC[C@H](O)c1ccccc1)[C@H]1C(=O)O[C@H](c3ccccc3)[C@H](c3ccccc3)N1[C@@H]2c1ccc(O)cc1`, for which the z-score was 0.208 (inactive).

`[N-]=[N+]=Nc1ccccc1[C@@H]1OC(c2ccc(OCCCO)cc2)=N[C@]1(CCS(=O)(=O)c1ccccc1)C(=O)N1CCOCC1`: the z-score is 1.8 (inactive).

With `Cc1ccc(S[C@]2(C(=O)NCC(C)C)CC(=O)N(Cc3ccccc3Cl)[C@@H]2c2ccc(CO)cc2)cc1`, the z-score was 0.118 (inactive).
